# Results: the supplement of paper PMC3334620
# The full ranking holds about 33,000 sequences; the median of “E-score (-0.5 to 0.5)” is about -0.0059, and the highest 2% start at about 0.26. The sample as a whole holds a higher share of the highest values than the screen did.
# Biological target: T1, Cin5 (UniProt P40917)
# T1 sequence: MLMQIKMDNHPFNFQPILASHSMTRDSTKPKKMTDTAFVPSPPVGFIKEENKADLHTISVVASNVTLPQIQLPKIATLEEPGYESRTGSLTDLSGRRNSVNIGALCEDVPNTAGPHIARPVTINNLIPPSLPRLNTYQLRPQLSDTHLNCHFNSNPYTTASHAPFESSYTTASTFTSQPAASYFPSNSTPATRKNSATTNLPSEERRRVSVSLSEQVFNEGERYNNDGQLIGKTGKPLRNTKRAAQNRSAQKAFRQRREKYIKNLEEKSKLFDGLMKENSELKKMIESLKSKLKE
# Experiment: PBM E-score (8-mer binding enrichment) (E-score (-0.5 to 0.5)); higher = stronger / more preferred TF binding
# Details: protein concentration: 100 nM; construct: GST-full length
# Protocol: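 Universal 'all 10-mer' protein binding microarrays (Agilent AMADID 015681) probed with GST-tagged S. cerevisiae TFs (full-length or DBD) made by in vitro transcription/translation (PURExpress), about 100-200 nM. Bound TF was detected with fluorescent anti-GST. Each ungapped 8-mer (which stands for itself and its reverse complement) is scored by the PBM enrichment score (E-score), a modified Wilcoxon-Mann-Whitney statistic from -0.5 to +0.5, computed with the Universal PBM Analysis Suite. Scale: above 0.35 generally sequence-specific binding.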
row,Sequence,PBM E-score
1,TTTATAAA,0.259
2,CACGAAGA,0.132
3,ATGATAGC,0.269
4,ACAACCCG,-0.0389
5,ACTAATCT,0.128
6,CCTAACCC,-0.302
7,ACGAATTA,0.0396
8,CATGGTAA,0.0768
9,TCGGCAGA,-0.0269
10,AAGCACTC,-0.0467
11,GACCGCCC,-0.161
12,CGCTTACG,0.379
13,AGTGATTA,0.275
14,CACAACTA,0.211
15,CCATCATC,0.0863
16,ATTAACTC,0.17
17,CTCCCTTC,-0.312
18,AACCCTGA,0.131
19,AGTTCCGA,0.123
20,CCGGAACA,0.145
21,AATCCTAA,0.0229
22,ATTATGAA,0.258
23,ACTGTAAG,0.143
24,AGCAAGGC,-0.0671
25,GTGGGAAC,-0.144

row,Sequence,PBM E-score
1,TCGATGCA,0.152
2,CCTACCAC,-0.224
3,AACATTAT,0.261
4,ATTAAAAA,0.162
5,GATGATTA,0.23
6,ATAGGTCA,0.0611
7,CGTAATAG,0.223
8,ATACAACG,0.174
9,CATAAGCG,0.267
10,ACATAAGT,0.195
11,TACCACCA,-0.0388
12,GGACTTAA,-0.15
13,CGGGCTAA,-0.184
14,GATCTGGA,-0.125
15,AACGATCG,0.0832
16,CAATAATA,0.276
17,AACGATGT,0.0581
18,AATAGTAA,0.27
19,GGACAGGA,-0.275
20,CATTATCC,0.276
21,ACGCAGCC,-0.0404
22,TCTAGAGA,-0.228
23,GTGTTGAA,0.0739
24,AAACATGC,0.0556
25,AACATGTC,0.0503

row,Sequence,PBM E-score
1,CTATAAAC,-0.00307
2,AAATAATC,0.17
3,AGGGGGGC,-0.479
4,GCTTATCA,0.285
5,GTTTGGTA,0.296
6,GTAACGTA,0.129
7,GTGACATA,0.303
8,TATAGTGA,-0.0129
9,ATACTGAT,0.283
10,CTCACATA,0.164
11,AATGGCAC,0.00736
12,AACCCATT,0.114
13,CATAAAGA,0.104
14,AGACACCA,-0.0438
15,CCTTCGTC,-0.106
16,AATATAAG,0.276
17,ATGATGTC,0.233
18,GATTACTA,0.387
19,ATAAGAAA,0.156
20,CCCGTTTA,0.069
21,CATTATGA,0.13
22,CTGTAATA,0.105
23,AAATTACA,0.248
24,ATAGATAG,0.0352
25,GTTAATCA,0.239

row,Sequence,PBM E-score
1,CTCCCCAA,-0.00166
2,GAAATCAA,0.167
3,CTTATTTC,0.238
4,GGCTGCAA,-0.0216
5,GGTAATGA,0.153
6,AGTATTAG,0.275
7,CAATCCTC,-0.129
8,TATATGAA,0.129
9,CGATATGA,0.0193
10,CCGCCCCA,0.109
11,GACTACCC,-0.127
12,AGTAATAC,0.2
13,AGGTCCTC,-0.134
14,ACCGTTAT,-0.0275
15,CTGGACGA,-0.129
16,GACGGTCC,-0.201
17,ACTATAAC,0.0218
18,CTTACGTC,0.196
19,CTGACCGC,-0.068
20,ATTGCTGA,0.115
21,ATTACTAC,0.145
22,ACAACCAT,0.306
23,GCGCGAGC,-0.0452
24,ACTAATAT,0.234
25,CATAATCC,0.265

row,Sequence,PBM E-score
1,ATAATCGG,0.291
2,CGAAAGAC,1e-05
3,ATTTAGTC,0.0988
4,AACCCGAC,0.0291
5,AATTTACG,0.234
6,TGCTGCCA,-0.0641
7,AATACAAC,0.236
8,GAACGTTA,-0.104
9,TATAAAAA,0.176
10,CTAGTGAC,-0.0966
11,CTAATTTA,0.158
12,ATTTCCCA,0.165
13,GTAATCGA,0.275
14,AGTAAGCG,0.354
15,GTATTACA,0.34
16,ACAACCAG,-0.00422
17,ATCACAGA,-0.0171
18,TGGAGCCA,-0.184
19,CATACGTA,0.242
20,ACATAATC,0.445
21,GAAAGAAA,0.283
22,ATACGTAA,0.386
23,GTCAGCCA,0.07
24,CATCGATG,0.0124
25,ATTCTTCG,0.138

row,Sequence,PBM E-score
1,CTTCGTAA,0.0958
2,AAGTATTA,0.0531
3,CAATCGCA,0.13
4,CGAAGATA,0.266
5,AGCGCCCA,-0.243
6,CTTATTTA,0.164
7,ATTACCTC,0.142
8,CGCACGGC,0.001
9,AGCTTCGG,-0.187
10,ATTGCGTC,0.128
11,ATTCCACA,0.266
12,CTAATCAC,0.248
13,GAGCGGAC,-0.251
14,AATTATCC,0.133
15,ACACATAA,0.274
16,CAGAGCAC,-0.123
17,AATGCATA,0.116
18,AAGGTATA,-0.0348
19,CTTTATAA,-0.0352
20,GCGTAAGC,0.227
21,CTGACGTC,0.035
22,AACTAATA,0.378
23,CCATCATA,0.05
24,ATAATACA,0.35
25,CCCTGTGC,-0.18

row,Sequence,PBM E-score
1,AATATCGA,0.326
2,AGGAAATA,0.164
3,AGTGCCGC,-0.124
4,GTAAGCGA,0.383
5,GAGAAGAC,-0.0329
6,AATGGAAC,0.103
7,CGGCTTAA,0.19
8,GCAACATA,0.0111
9,CCTTACGA,-0.114
10,CCCCCTTA,-0.342
11,TAATAATA,0.274
12,GCGATTAA,0.209
13,CAAGTCTA,-0.202
14,CTAGTCAG,-0.0157
15,ACTGTTGA,-0.0374
16,AGTACATC,0.0156
17,ACAACTTC,0.296
18,AATATAGC,0.0896
19,CTGTAAGA,-0.00022
20,ATCACGTG,0.124
21,ATTATATC,0.197
22,CGTAGTCA,-0.015
